40 compounds from PubChem BioAssay (Tox21) can be followed below.

Results filed as inconclusive are left out. Entries that show only a call come without a potency. Activity calls are given as the source filed them. Calls follow the shape of the dose curve; as a rule, active = well fitted cell-killing curve with a large enough effect in the repeat runs; inconclusive = weak or mixed curves, or effect the other way; inactive = flat fitted curve, though single readings scatter.

One assay can be described thus: cAMP Responsive Elements (CRE) small molecule antagonists, cell-based qHTS assay: qHTS cell viability counter screen (AID 2060913). Also: nearly all actives have a fitted effect of over 40% in size. The conditions noted are these: CRE-bla HEK293T viability, CellTiter-Glo luminescence, 5 h; series mostly up to 92.4 µM. The essentials: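 CRE-bla HEK293T cells were seeded in assay medium with 10% dialyzed FBS, incubated 18 hrs at 37 C, then exposed to compounds plus 0.25 uM final NKH477 for 3 hrs. Viability was read by CellTiter-Glo luminescence after 30 min, in the same wells.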
Background: In qHTS, concentration-response curves come from the screen itself.
Consider `ClCC(Br)CBr` (stereo unspecified), for which the Potency result is “inactive”.
Still for that read-out and setting: as for `Nc1ccccc1C(=O)O`, the entry is “inactive”; as for `CS(=O)(=O)c1ccc(C(=O)C2C(=O)CCCC2=O)c(Cl)c1COCC(F)(F)F`, “inactive”.
On the same count and under the same terms, as for `COc1c(C(C)(C)C)cc([N+](=O)[O-])c(C)c1[N+](=O)[O-]`, the entry is “inactive”.
Same read-out and setting: under `O=C(Cl)C(Cl)Cl` stands “inactive”; under `Oc1c(Br)cc(Br)cc1Br`, “inactive”.
`Cc1cccc(Cc2cnc[nH]2)c1C`: the Potency result was “inactive”.
The same measure, in the same setting: under `CCOC(C(=O)OCCN(C)C)(c1ccccc1)c1ccccc1` stands “inactive”; under `O=[N+]([O-])O.O=[N+]([O-])O.[Cd]`, “inactive”.
Same read-out and setting: under `OC[C@@H](O)[C@H]1O[C@@H]2O[C@H](C(Cl)(Cl)Cl)O[C@@H]2[C@H]1O` stands “inactive”; under `NP(N)(=O)NC(=O)c1ccc(F)cc1`, “inactive”; under `Cc1cc(C)nc(Nc2ccccc2)n1`, “inactive”.
The same measure, in the same setting: as for `Cc1coc2c1CCC(C)C2` (stereo unspecified), the entry is “inactive”.
In the case of `C=CCN1CC[C@]23CCCC[C@H]2[C@H]1Cc1ccc(O)cc13`, the Potency result is “inactive”.
The same measure, in the same setting: under `CCC(C)n1c(=O)[nH]c(C)c(Br)c1=O` (stereo unspecified) stands “inactive”; under `Brc1ccccc1`, “inactive”.

A short description of a further assay: cAMP Responsive Elements (CRE) small molecule agonists, cell-based qHTS assay: qHTS cell viability counter screen (AID 2060914). Also: nearly all actives have a fitted effect of over 50% in size. The settings on record: CRE-bla HEK293T viability, CellTiter-Glo luminescence, 5 h; series mostly up to 92.4 µM. The method in brief:
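Cytotoxicity was measured as ATP luminescence (CellTiter-Glo, 30 min at room temperature) in the same wells as the CRE-bla FRET read-out. HEK293T CRE-bla cells had 3 h compound exposure at 37C/5% CO2.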
Turning to `CC(C)=CC1C(C(=O)OC(C#N)c2cccc(Oc3ccccc3)c2)C1(C)C` (stereo unspecified), the Potency entry is “inactive”.
Still for that read-out and setting: as for `Cn1cc[n+](C)c1` (tested in a mixture with another compound), the entry is “inactive”.
Take `C=COC(C)=O`: the Potency result is “inactive”.
Still for that read-out and setting: under `NCC1(CC(=O)O)CCCCC1` stands “inactive”.
The same measure, in the same setting: under `N#CC(O)c1ccccc1` (stereo unspecified) stands “inactive”; under `CCN(CC)c1nc(C)cc(OP(=S)(OC)OC)n1`, “inactive”.
On the same count and under the same terms, under `Oc1c(Cl)cccc1Cl` stands “inactive”.
With `Cc1cc2c3c(c1)C(c1ccccc1)=N[C@@H](NC(=O)c1ccncc1)C(=O)N3CC2`, the Potency entry was “inactive”.
Same read-out and setting: under `CCCN(CCC)C(=O)Cc1c(-c2ccc(Cl)cc2)nc2ccc(Cl)cn12` stands “inactive”; under `CC1(C)C(=O)NC(=O)NC1=O`, “inactive”.
Same read-out and setting: under `CCNC(=O)NC(=O)/C(C#N)=N/OC` stands “inactive”.
With `CCCCCCC(=O)CCCCCC/C=C/C[C@@H](O)[C@H](O)[C@@](N)(CO)C(=O)O`, the activity change, negative = cytotoxicity was -1.02% [at 18.9 µM] (inactive).
With `CCCC(C)(COC(N)=O)COC(=O)NC(C)C` (stereo unspecified), the Potency entry is “inactive”.
`Oc1ccc(Cl)cc1Cl`: the Potency result is “inactive”.
The same measure, in the same setting: as for `C=CC1CC=CCC1` (stereo unspecified), the entry is “inactive”; as for `c1cc[n+]2c(c1)-c1cccc[n+]1CC2`, “inactive”.
Same read-out and setting: under `Cc1cc(C)cc(C)c1` stands “inactive”.
Same read-out and setting: as for `O=S(=O)(O)C(F)(F)C(F)(F)C(F)(F)C(F)(F)C(F)(F)C(F)(F)C(F)(F)C(F)(F)F`, the entry is “inactive”; as for `C=CCOC(N)=O`, “inactive”; as for `Cc1[nH]c(=O)n(C(C)(C)C)c(=O)c1Cl`, “inactive”.
Turning to `O=C(O)COc1ccc(Cl)cc1Cl`, the Potency result was “inactive”.
The same measure, in the same setting: as for `Clc1ccccc1`, the entry is “inactive”; as for `CN(C)C(=O)Cl`, “inactive”.
In the case of `CCOC(=O)NC(C)(C)Cc1ccc(Cl)cc1`, the Potency entry was “inactive”.
On the same count and under the same terms, as for `ClCC(Br)CBr` (stereo unspecified), the entry is “inactive”; as for `Nc1ccccc1C(=O)O`, “inactive”; as for `CS(=O)(=O)c1ccc(C(=O)C2C(=O)CCCC2=O)c(Cl)c1COCC(F)(F)F`, “inactive”.
Same read-out and setting: under `COc1c(C(C)(C)C)cc([N+](=O)[O-])c(C)c1[N+](=O)[O-]` stands “inactive”.
Still for that read-out and setting: as for `O=C(Cl)C(Cl)Cl`, the entry is “inactive”; as for `Oc1c(Br)cc(Br)cc1Br`, “inactive”.
On to `Cc1cccc(Cc2cnc[nH]2)c1C`, for which the Potency result is “inactive”.
As for `CCOC(C(=O)OCCN(C)C)(c1ccccc1)c1ccccc1`, the Potency entry was “inactive”.
On the same count and under the same terms, under `O=[N+]([O-])O.O=[N+]([O-])O.[Cd]` stands “inactive”; under `OC[C@@H](O)[C@H]1O[C@@H]2O[C@H](C(Cl)(Cl)Cl)O[C@@H]2[C@H]1O`, “inactive”; under `NP(N)(=O)NC(=O)c1ccc(F)cc1`, “inactive”.
Same read-out and setting: under `Cc1cc(C)nc(Nc2ccccc2)n1` stands “inactive”.
Same read-out and setting: under `Cc1coc2c1CCC(C)C2` (stereo unspecified) stands “inactive”.
Regarding `C=CCN1CC[C@]23CCCC[C@H]2[C@H]1Cc1ccc(O)cc13`, the Potency result was “inactive”.
Same read-out and setting: as for `CCC(C)n1c(=O)[nH]c(C)c(Br)c1=O` (stereo unspecified), the entry is “inactive”; as for `Brc1ccccc1`, “inactive”.
